The values below come from article PMC7862700, “An all-to-all approach to the identification of sequence-specific readers for epigenetic DNA modifications on cytosine”.

What all share (experiment): DAPPL (digital affinity profiling via proximity ligation, sequencing); 10 mM Tris-HCl pH 7.5, 50 mM NaCl, 1 mM DTT, 4% glycerol, room temperature, 30 min; GST-TFs on glutathione beads, 16-mer random dsDNA library, 0.1% formaldehyde crosslink after washing; high values mean tight binding
One assay deals with T1, FEV (Homo sapiens, UniProt Q99581 1-238).
T1 sequence: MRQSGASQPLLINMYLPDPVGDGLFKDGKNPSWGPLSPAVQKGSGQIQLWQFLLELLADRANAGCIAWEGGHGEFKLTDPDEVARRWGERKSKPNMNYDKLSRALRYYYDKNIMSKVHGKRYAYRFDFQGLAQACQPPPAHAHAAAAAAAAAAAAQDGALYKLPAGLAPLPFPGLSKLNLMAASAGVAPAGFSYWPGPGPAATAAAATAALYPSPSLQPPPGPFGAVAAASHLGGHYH
The conditions noted are these: protein: recombinant; tags: N-terminal GST; dsDNA, one strand shown. Put shortly: (§1)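 Binding signal is defined as a hexamer's read frequency for one factor over its frequency for the tag-only sample. To obtain reads, GST-fused human transcription factors were expressed in yeast, captured on glutathione beads, barcoded with DNA and pooled with that sample. Pools met 200 nmole of a 16-mer random double-stranded DNA library in Tris/NaCl/DTT/glycerol buffer for 30 min at room temperature before washing, 0.1% formaldehyde crosslinking, proximity ligation (BsaI/T4 ligase, 1 h, 37 °C), PCR and Illumina NextSeq500 sequencing.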

The next assay has as its target ETV5 (Homo sapiens, UniProt P41161 1-510). The note with it: protein: recombinant; tags: N-terminal GST; dsDNA, one strand shown. Put shortly: as §1
The next assay addresses HSF1 (Homo sapiens, UniProt Q00613 1-529). The conditions noted are these: protein: recombinant; tags: N-terminal GST; chain copies: 3; dsDNA, one strand shown. The method in brief: as §1
For the next assay, the target named is T2, SPIC (Homo sapiens, UniProt Q8N5J4 1-248).
T2 sequence: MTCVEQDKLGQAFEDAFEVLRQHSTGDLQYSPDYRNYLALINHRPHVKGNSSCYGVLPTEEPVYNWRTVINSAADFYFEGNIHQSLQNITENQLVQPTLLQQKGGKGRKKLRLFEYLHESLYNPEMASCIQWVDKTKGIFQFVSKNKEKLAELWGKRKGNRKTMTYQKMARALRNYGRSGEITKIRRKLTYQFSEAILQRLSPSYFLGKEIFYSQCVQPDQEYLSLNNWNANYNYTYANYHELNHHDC
The note with it: protein: recombinant; tags: N-terminal GST; dsDNA, one strand shown. Put shortly: as §1

The target in another assay is ELF4 (Homo sapiens, UniProt Q99607 1-663). The conditions noted are these: protein: recombinant; tags: N-terminal GST; dsDNA, one strand shown. Put shortly:
as §1

The next assay addresses T3, ELK4 (Homo sapiens, UniProt P28324-2 1-405).
T3 sequence: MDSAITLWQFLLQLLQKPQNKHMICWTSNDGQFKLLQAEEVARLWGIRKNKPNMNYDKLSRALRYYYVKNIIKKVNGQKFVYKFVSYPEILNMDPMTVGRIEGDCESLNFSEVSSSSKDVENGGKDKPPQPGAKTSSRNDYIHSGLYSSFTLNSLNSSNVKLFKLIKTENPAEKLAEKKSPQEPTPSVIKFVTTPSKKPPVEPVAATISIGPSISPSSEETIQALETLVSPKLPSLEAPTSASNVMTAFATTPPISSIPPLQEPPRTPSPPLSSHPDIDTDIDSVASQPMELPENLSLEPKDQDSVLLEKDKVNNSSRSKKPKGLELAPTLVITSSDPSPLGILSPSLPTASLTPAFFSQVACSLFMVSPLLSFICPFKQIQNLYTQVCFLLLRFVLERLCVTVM
The note with it: protein: recombinant; tags: N-terminal GST; dsDNA, one strand shown. The method in brief:
as §1

In a further assay the target is T4, ETV2 (Homo sapiens, UniProt O00321 1-342).
T4 sequence: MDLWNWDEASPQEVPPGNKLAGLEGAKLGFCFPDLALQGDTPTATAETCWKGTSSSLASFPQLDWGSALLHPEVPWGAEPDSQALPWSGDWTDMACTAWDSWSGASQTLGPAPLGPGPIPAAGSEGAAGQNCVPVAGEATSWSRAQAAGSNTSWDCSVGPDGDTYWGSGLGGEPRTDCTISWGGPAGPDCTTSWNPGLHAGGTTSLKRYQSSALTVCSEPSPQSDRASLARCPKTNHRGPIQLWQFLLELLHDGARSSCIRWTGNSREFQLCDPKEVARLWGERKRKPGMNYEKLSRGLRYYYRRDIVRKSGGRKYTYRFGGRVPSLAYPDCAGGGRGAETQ
The conditions noted are these: protein: recombinant; tags: N-terminal GST; dsDNA, one strand shown. Put shortly: as §1

Another assay concerns the target T5, ELF3 (Homo sapiens, UniProt P78545 1-371).
T5 sequence: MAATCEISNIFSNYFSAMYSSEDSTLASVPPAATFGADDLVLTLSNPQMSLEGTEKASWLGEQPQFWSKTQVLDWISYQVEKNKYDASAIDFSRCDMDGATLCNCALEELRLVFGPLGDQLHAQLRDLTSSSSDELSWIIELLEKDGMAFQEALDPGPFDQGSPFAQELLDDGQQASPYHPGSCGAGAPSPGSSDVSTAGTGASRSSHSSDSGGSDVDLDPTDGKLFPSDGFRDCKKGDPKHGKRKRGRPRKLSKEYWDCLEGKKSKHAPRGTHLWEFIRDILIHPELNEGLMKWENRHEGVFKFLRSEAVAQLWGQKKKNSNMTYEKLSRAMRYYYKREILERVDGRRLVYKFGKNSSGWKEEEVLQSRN
The note with it: protein: recombinant; tags: N-terminal GST; dsDNA, one strand shown. Put shortly:
as §1

The next assay has as its target CRX (Homo sapiens, UniProt O43186 1-299). The note with it: protein: recombinant; tags: N-terminal GST; dsDNA, one strand shown. The method in brief: as §1
Another assay addresses ETV1 (Homo sapiens, UniProt P50549 1-477). The note with it: protein: recombinant; tags: N-terminal GST; dsDNA, one strand shown. Put shortly: as §1
The target of the next assay is T6, ERF (Homo sapiens, UniProt P50548 1-548).
T6 sequence: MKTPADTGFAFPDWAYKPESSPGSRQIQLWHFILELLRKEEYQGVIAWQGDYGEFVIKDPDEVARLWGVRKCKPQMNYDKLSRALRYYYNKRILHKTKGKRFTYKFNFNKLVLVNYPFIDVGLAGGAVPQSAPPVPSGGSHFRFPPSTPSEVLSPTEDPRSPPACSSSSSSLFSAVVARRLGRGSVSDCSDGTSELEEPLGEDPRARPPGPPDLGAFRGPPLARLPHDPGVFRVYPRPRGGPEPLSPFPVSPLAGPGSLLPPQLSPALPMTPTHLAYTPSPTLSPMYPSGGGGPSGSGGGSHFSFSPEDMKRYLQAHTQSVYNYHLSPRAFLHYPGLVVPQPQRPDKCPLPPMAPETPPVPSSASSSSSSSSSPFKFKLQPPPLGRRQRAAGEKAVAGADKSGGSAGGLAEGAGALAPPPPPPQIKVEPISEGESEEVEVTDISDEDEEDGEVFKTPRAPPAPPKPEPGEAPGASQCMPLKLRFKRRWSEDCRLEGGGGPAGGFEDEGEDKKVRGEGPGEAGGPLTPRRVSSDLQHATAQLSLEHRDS
The note with it: protein: recombinant; tags: N-terminal GST; dsDNA, one strand shown. The method in brief:
as §1

The next assay deals with T7, ETV3L (Homo sapiens, UniProt Q6ZN32 1-361).
T7 sequence: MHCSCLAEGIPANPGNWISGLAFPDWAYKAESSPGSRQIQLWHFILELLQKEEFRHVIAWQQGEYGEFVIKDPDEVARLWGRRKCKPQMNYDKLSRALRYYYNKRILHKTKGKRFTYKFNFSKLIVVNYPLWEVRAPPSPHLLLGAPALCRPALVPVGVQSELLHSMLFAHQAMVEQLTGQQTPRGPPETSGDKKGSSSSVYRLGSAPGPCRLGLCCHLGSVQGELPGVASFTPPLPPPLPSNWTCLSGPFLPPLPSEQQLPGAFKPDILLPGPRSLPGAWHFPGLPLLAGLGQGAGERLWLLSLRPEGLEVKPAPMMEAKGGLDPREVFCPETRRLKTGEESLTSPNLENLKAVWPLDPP
The conditions noted are these: protein: recombinant; tags: N-terminal GST; dsDNA, one strand shown. The method in brief:
as §1

Another assay deals with T8, ETS2 (Homo sapiens, UniProt P15036 1-469).
T8 sequence: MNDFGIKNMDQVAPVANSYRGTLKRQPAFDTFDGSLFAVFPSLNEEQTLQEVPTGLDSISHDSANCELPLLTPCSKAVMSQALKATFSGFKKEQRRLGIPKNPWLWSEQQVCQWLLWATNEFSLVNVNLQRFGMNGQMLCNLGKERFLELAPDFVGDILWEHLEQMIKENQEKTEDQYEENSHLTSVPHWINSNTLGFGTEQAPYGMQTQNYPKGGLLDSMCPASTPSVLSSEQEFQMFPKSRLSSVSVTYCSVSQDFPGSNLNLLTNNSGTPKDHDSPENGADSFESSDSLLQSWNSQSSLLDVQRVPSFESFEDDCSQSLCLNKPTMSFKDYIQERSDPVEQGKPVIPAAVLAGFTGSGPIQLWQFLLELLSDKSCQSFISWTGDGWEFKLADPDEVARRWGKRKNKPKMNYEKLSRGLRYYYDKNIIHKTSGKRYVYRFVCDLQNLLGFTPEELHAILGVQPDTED
The conditions noted are these: protein: recombinant; tags: N-terminal GST; dsDNA, one strand shown. The method in brief: as §1

In a further assay the target is T9, SPDEF (Homo sapiens, UniProt O95238 1-335).
T9 sequence: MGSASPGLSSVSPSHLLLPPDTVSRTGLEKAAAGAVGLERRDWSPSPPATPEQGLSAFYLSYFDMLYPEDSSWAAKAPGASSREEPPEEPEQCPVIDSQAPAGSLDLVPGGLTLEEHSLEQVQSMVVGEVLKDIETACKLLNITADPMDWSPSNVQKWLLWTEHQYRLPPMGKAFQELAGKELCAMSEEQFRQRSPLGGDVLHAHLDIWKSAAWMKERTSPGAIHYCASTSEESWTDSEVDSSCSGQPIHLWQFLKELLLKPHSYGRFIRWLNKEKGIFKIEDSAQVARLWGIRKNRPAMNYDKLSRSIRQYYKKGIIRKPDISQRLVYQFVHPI
The conditions noted are these: protein: recombinant; tags: N-terminal GST; dsDNA, one strand shown. The method in brief: as §1

In the next assay the target is T10, ETV7 (Homo sapiens, UniProt Q9Y603 1-341).
T10 sequence: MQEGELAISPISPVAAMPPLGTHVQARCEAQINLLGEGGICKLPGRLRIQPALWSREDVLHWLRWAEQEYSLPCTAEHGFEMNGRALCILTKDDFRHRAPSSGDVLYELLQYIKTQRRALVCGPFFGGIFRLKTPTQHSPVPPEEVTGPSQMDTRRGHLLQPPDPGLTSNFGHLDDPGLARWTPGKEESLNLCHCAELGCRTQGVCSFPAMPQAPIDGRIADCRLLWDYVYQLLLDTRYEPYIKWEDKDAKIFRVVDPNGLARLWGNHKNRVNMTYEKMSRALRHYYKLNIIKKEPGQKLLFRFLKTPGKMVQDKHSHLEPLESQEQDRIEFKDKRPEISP
The note with it: protein: recombinant; tags: N-terminal GST; dsDNA, one strand shown. Put shortly: as §1

The next assay deals with T11, ELF5 (Homo sapiens, UniProt Q9UKW6-2 1-255).
T11 sequence: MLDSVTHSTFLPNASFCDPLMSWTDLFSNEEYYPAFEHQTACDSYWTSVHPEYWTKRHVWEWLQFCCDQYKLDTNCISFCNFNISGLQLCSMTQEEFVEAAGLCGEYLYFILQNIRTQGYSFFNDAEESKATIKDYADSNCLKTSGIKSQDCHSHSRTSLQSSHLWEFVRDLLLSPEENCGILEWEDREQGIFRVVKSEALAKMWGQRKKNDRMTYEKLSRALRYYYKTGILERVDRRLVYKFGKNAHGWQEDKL
The conditions noted are these: protein: recombinant; tags: N-terminal GST; dsDNA, one strand shown. The method in brief: as §1

For the next assay, the target named is T12, ETV3 (Homo sapiens, UniProt P41162-2 1-143).
T12 sequence: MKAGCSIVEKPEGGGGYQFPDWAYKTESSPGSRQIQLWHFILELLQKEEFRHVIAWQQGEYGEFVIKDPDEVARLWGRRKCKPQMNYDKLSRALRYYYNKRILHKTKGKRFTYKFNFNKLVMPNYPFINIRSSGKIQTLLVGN
The note with it: protein: recombinant; tags: N-terminal GST; dsDNA, one strand shown. Put shortly:
as §1

The next assay concerns the target ETV6 (Homo sapiens, UniProt P41212 1-452). The conditions noted are these: protein: recombinant; tags: N-terminal GST; dsDNA, one strand shown. Put shortly:
as §1

Chain of ETV6 (P41212 whole entry): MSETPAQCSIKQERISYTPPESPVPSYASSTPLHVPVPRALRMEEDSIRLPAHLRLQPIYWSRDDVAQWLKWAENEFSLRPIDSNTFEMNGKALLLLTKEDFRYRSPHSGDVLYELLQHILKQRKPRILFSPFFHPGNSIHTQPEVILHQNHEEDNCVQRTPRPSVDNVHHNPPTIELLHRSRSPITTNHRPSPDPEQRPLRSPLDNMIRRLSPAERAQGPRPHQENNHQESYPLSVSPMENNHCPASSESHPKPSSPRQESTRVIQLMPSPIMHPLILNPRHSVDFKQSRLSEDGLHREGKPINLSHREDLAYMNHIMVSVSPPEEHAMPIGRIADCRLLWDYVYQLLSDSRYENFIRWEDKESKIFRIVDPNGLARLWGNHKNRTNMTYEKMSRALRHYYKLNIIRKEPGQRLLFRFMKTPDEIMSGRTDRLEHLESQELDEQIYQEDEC
Chain of ETV1 (P50549 whole entry): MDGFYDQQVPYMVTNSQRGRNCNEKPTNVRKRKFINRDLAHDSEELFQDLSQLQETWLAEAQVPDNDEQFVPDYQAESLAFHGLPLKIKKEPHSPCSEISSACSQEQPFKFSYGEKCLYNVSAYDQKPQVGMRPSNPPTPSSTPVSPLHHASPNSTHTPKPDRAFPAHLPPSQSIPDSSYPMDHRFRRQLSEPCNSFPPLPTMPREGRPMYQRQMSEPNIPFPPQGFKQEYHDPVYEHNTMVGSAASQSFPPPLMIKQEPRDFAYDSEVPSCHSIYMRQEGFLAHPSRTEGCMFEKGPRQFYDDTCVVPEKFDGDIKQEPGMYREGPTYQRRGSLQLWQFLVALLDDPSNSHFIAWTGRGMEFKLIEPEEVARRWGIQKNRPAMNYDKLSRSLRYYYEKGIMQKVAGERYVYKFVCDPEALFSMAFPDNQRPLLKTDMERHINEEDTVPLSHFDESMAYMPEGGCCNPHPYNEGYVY
Chain of HSF1 (Q00613 whole entry): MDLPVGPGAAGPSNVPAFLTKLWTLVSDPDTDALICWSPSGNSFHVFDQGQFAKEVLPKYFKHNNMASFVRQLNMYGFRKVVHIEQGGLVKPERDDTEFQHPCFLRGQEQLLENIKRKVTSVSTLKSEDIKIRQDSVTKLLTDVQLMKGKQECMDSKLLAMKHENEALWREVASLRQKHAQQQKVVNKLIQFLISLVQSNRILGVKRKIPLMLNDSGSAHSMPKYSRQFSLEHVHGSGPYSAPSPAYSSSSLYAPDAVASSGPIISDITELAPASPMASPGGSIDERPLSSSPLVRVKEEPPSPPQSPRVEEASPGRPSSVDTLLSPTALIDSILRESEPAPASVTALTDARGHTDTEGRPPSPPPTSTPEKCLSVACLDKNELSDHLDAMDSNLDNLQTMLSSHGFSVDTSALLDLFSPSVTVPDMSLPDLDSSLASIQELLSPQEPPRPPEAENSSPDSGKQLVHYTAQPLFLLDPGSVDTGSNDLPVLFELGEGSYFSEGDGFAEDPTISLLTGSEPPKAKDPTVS
Chain of CRX (O43186 whole entry): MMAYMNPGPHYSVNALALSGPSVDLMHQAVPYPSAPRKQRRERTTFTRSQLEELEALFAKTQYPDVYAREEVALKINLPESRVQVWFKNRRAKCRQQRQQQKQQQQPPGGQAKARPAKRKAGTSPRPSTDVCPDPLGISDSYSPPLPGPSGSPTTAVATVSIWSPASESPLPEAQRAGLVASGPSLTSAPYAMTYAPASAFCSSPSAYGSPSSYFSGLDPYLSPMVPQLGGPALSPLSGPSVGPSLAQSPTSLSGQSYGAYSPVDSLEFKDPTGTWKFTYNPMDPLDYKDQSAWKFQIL
Chain of ELF4 (Q99607 whole entry): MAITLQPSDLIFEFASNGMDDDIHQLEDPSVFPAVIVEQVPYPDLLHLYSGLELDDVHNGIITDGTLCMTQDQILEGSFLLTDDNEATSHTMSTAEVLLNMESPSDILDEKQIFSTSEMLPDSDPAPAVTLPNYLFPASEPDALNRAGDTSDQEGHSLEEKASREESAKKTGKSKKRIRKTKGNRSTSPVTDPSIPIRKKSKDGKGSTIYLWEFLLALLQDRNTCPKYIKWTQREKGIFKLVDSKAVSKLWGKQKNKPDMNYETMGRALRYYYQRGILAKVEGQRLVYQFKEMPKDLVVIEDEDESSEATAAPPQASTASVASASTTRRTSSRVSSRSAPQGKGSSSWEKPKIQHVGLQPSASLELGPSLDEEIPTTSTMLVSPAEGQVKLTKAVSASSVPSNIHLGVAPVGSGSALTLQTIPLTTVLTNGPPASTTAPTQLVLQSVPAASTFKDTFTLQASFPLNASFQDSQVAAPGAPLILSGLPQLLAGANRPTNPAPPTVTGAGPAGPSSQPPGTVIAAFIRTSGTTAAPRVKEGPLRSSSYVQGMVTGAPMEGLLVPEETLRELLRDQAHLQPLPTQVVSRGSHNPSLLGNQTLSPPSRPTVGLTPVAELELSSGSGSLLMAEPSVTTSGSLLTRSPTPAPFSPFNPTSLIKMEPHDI
Chain of ETV5 (P41161 whole entry): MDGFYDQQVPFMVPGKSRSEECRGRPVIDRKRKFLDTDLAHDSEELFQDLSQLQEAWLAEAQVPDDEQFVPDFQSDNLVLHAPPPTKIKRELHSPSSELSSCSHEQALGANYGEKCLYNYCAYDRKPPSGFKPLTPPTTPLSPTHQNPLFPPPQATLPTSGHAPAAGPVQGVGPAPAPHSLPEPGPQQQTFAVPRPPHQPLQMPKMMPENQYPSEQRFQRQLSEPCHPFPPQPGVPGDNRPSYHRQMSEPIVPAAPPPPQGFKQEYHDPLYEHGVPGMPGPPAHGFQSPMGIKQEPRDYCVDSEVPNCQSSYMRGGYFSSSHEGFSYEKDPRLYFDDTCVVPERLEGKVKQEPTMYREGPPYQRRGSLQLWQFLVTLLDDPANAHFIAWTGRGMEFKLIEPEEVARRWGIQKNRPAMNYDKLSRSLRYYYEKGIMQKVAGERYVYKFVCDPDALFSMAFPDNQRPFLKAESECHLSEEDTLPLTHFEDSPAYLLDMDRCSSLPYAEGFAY

With TCTATT, the binding signal is 1.22 fold enrichment (6-mer frequency, TF over GST control) with FEV; 1.3 fold enrichment (6-mer frequency, TF over GST control) with ETV5; 1.43 fold enrichment (6-mer frequency, TF over GST control) with HSF1; 1.57 fold enrichment (6-mer frequency, TF over GST control) with SPIC; 1.27 fold enrichment (6-mer frequency, TF over GST control) with ELF4; 1.25 fold enrichment (6-mer frequency, TF over GST control) with ELK4. Also, the binding signal with ETV2 is 1.16 fold enrichment (6-mer frequency, TF over GST control); in the assay with ELF3, 1.35 fold enrichment (6-mer frequency, TF over GST control); in the assay with CRX, 1.37 fold enrichment (6-mer frequency, TF over GST control); with ETV1, 1.25 fold enrichment (6-mer frequency, TF over GST control); with ERF, 1.26 fold enrichment (6-mer frequency, TF over GST control); with ETV3L it was 1.28 fold enrichment (6-mer frequency, TF over GST control). Also, the binding signal was 1.23 fold enrichment (6-mer frequency, TF over GST control) in the assay with ETS2; 1.37 fold enrichment (6-mer frequency, TF over GST control) with SPDEF; 1.11 fold enrichment (6-mer frequency, TF over GST control) with ETV7; 1.18 fold enrichment (6-mer frequency, TF over GST control) in the assay with ELF5; 1.25 fold enrichment (6-mer frequency, TF over GST control) with ETV3; 1.29 fold enrichment (6-mer frequency, TF over GST control) with ETV6.
